The campaign covered roughly 5,000 compounds. About 3,900 (78%) were called active. Rule as the data show it: active = inhibition above about 22%; inactive = the rest. So high a share suggests a set chosen from earlier hits. Only a sample is shown.
Assay: fluorescence retest of MPTP screen hits in isolated mitochondria, single concentration (AID 624504);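 also: 0% = DMSO vehicle and 100% = positive control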
Conditions: membrane potential, Rhodamine 123 fluorescence, at 10 µM, active compounds read high
In the case of O=C(Nc1ccc2ccccc2c1)Nc1ccc2snnc2c1, the inhibition is reported as 47.9% (active).
In the case of Cc1nn(C)cc1CNC(=O)Nc1ccc(Cl)cc1, the inhibition is reported as 96.6% (active).
With CC1(C)CC(=O)c2sc(N)nc2C1 the inhibition was 1.93% (inactive).
For O=C(c1ccc(N2CCCC2=O)cc1)N1CCN(c2ccc(C(F)(F)F)cc2[N+](=O)[O-])CC1, the inhibition was 76% (active).
In the case of O=C(CSCc1ccc(Br)cc1)Nc1ccc(S(=O)(=O)N2CCCCCC2)cc1, the inhibition is reported as 80.4% (active).
For CCN(CC)S(=O)(=O)c1ccc(N(C)Cc2ccc(C(F)(F)F)cc2)nc1, the inhibition was 93.6% (active).
For Cc1ccc(C)c(S(=O)(=O)N2CCN(c3ncnc4sccc34)CC2)c1, the inhibition was 104% (active).
In the case of COc1ccccc1Oc1ccc(S(=O)(=O)Nc2cccnc2)cc1, the inhibition is reported as 70.1% (active).
In the case of O=C(NCCOc1ccccc1F)Nc1ccc(Br)cc1, the inhibition is reported as 71.7% (active).
In the case of CCCCCc1c(Cc2ccccc2)ncn1CCc1ccccc1OC, the inhibition is reported as 106% (active).
In the case of N#Cc1c(-c2cccs2)nc(SCC(=O)c2ccc(Br)cc2)[nH]c1=O, the inhibition is reported as 61.2% (active).
In the case of O=C(/C=C(O)/C=C/c1ccc(O)cc1)/C=C/c1ccc(O)cc1, the inhibition is reported as 70.7% (active).
For COc1ccc(Cn2c(=O)sc3ccccc32)cc1OC, the inhibition was 38.6% (active).
For N/C(=N\OC(=O)Nc1ccc(Cl)c(Cl)c1)c1ncc(C(F)(F)F)cc1Cl, the inhibition was 118% (active).
For Cc1oc2c(F)c(F)c(F)c(F)c2c1S(=O)(=O)Nc1cccc(C(F)(F)F)c1, the inhibition was 83.5% (active).
For COc1ccccc1CNc1nc(Nc2ccccc2Cl)c2sccc2n1, the inhibition was 67% (active).
For CCCCc1nc(NCCN)c(C#N)c2c1CSC(C)(C)C2, the inhibition was -9.33% (inactive).
In the case of O=C(NC(Nc1nc2ccc([N+](=O)[O-])cc2s1)(C(F)(F)F)C(F)(F)F)c1ccccc1, the inhibition is reported as 81.4% (active).
For O=C(Cc1cccc2ccccc12)NNC(=O)Nc1ccc(Cl)cc1, the inhibition was 85.8% (active).
With CC(C)OCCCNc1ncnc2c1[nH]c1ccc(F)cc12 the inhibition was 110% (active).
With CCc1cc2c(N3CCN(c4nnc(CC)s4)CC3)ncnc2s1 the inhibition was 41.8% (active).
In the case of Cc1ccc(Sc2ccc(NC(=O)c3ccc(F)cc3)cc2C#N)cc1, the inhibition is reported as 99.4% (active).
For O=C(Nc1ccc(C2CC2(Cl)Cl)cc1)c1cccc([N+](=O)[O-])c1 (stereo unspecified), the inhibition was 78.1% (active).
With COc1cccc(CNc2nc(NCc3cccs3)nc3ccsc23)c1 the inhibition was 102% (active).
With Cc1nc2c(OCc3ccc(Cl)cc3)cccn2c1N(C)Cc1cccs1 the inhibition was 106% (active).
In the case of COc1ccc(NC(=O)Nc2ccc3nsnc3c2)cc1, the inhibition is reported as 84.7% (active).
In the case of Cc1cccc(OCCNC(=O)CSc2ccc(C(F)(F)F)cc2[N+](=O)[O-])c1, the inhibition is reported as 81.3% (active).
In the case of O=C(Nc1nc2c(F)cc(F)cc2s1)C1COc2ccccc2O1 (stereo unspecified), the inhibition is reported as 76.6% (active).
In the case of CC(C)(CCl)C(=O)Nc1ccc(Sc2ccc(F)cc2)cc1, the inhibition is reported as 80.4% (active).
For O=C(COC(=O)c1ccccc1NC(=O)c1ccco1)Nc1ccc2c(c1)OC(F)(F)O2, the inhibition was 16.6% (inactive).
In the case of COc1ccc(S(=O)(=O)NCCCCOc2ccc(Cl)cc2)cc1, the inhibition is reported as 88.4% (active).
In the case of Cc1cccc(COc2ccccc2/C=N/Nc2ccc([N+](=O)[O-])cc2)c1, the inhibition is reported as 81.5% (active).
For CC(C)N1C(=S)SC(C)(C)C1n1oc(=O)n(-c2ccc(Cl)c(Cl)c2)c1=O (stereo unspecified), the inhibition was 80.6% (active).
For COc1ccc2oc(-c3cccc(NC(=O)CSc4ccc(Cl)cc4)c3)nc2c1, the inhibition was 70.8% (active).
With O=C(Nc1cccc(Cl)c1)Nc1ccccc1NS(=O)(=O)c1cccs1 the inhibition was 89.6% (active).
For CC(C)c1ccccc1OCC(O)CN(CC(O)COc1cccc2ccccc12)C(C)C (stereo unspecified), the inhibition was 4.85% (inactive).
For Cc1cc(NC(=O)Nc2ccc(Cl)cc2)n(-c2ccccc2)n1, the inhibition was 76.2% (active).
In the case of CN(c1ccccc1)S(=O)(=O)c1cccc(NC(=O)Cc2ccc(Cl)cc2)c1, the inhibition is reported as 81.2% (active).
With O=C(NCCCN1CCN(c2ccc(F)cc2)CC1)Nc1ccc([N+](=O)[O-])cc1 the inhibition was 89.6% (active).
With CCCCCOC(=O)NCCOC(=O)Nc1ccc(C(=O)OCC)cc1 the inhibition was 72.7% (active).
With COC(=O)c1ccc(NC(=O)c2ccccc2NS(=O)(=O)c2ccccc2)cc1 the inhibition was 93.2% (active).
In the case of O=C(CSc1nc(-c2ccccc2)cs1)Nc1cccc([N+](=O)[O-])c1, the inhibition is reported as 80.1% (active).
For Cc1ccc2c(c1)C1CN(C)CCC1N2S(=O)(=O)c1ccc(Oc2ccc([N+](=O)[O-])cc2)cc1 (stereo unspecified), the inhibition was -16.2% (inactive).
In the case of O=C(Nc1cccc(-c2cccc(Cl)c2)c1)C1CCN(C2CCC2)CC1, the inhibition is reported as -9.69% (inactive).
In the case of CN1CCN(CCNC(=O)Nc2ccc([N+](=O)[O-])cc2)CC1, the inhibition is reported as 75.1% (active).
In the case of CCOC(=O)c1c(NC(=O)CSc2cn(CC)c3ccccc23)sc2c1CCC2, the inhibition is reported as -4.21% (inactive).
For Cc1cc2ncn(CCCCOc3ccccc3)c2cc1C, the inhibition was 36.7% (active).
With Cc1ccc(Nc2c3c(nc4ccccc24)CCC3)cc1 the inhibition was 76.8% (active).
In the case of COc1ccc2sc(N(CCCN(C)C)C(=O)c3ccc(S(=O)(=O)N(C)C4CCCCC4)cc3)nc2c1, the inhibition is reported as -15.4% (inactive).
For CCCCOc1ccc(CSC(=N)N)cc1[N+](=O)[O-], the inhibition was -5.28% (inactive).
With Cc1ccc(S(=O)(=O)Nc2ccc3ncccc3c2)cc1 the inhibition was 72.7% (active).
For Cc1oc2cc([N+](=O)[O-])c(O)c([N+](=O)[O-])c2c1C(=O)c1ccc(Br)cc1, the inhibition was 61.8% (active).
For COc1ccc(S(=O)(=O)Nc2ccc3oc(C)c(C(C)=O)c3c2)cc1, the inhibition was 63.9% (active).
In the case of Cc1nn(Cc2ccccc2)c2c1C(c1ccccc1)C(C#N)=C(N)O2 (stereo unspecified), the inhibition is reported as -0.3% (inactive).
For O=C(N/N=C/c1ccc(O)c(O)c1)C1c2ccccc2Oc2ccccc21, the inhibition was -9.84% (inactive).
With O=C(Cc1ccsc1)N1CCN(S(=O)(=O)c2cc(C(F)(F)F)cc(C(F)(F)F)c2)CC1 the inhibition was 86.7% (active).
With CCN1/C(=C\c2ccc3ccccc3[n+]2CC)Sc2cc(C)ccc21 the inhibition was 96.3% (active).
With O=C(CSc1nc2ccc([N+](=O)[O-])cc2[nH]1)c1ccc(Cl)cc1 the inhibition was 76.5% (active).
For Nc1nnc(SCC(=O)Nc2ccc3nc(SCC(=O)Nc4ccccc4)sc3c2)s1, the inhibition was 77.9% (active).
For O=C(NNC(=O)c1csc(-c2cccnc2)n1)Nc1ccc(Cl)cc1, the inhibition was 68.5% (active).
With CCNS(=O)(=O)c1ccc(NC(=O)Nc2cccc(C(F)(F)F)c2)cc1 the inhibition was 73.9% (active).

— PubChem BioAssay AID624504 (Sanford-Burnham Center for Chemical Genomics, 2012)
